Consider 16 compounds from PMC5540273 (PLoS ONE, 2017).

Among the test systems are TESK1; TGFBR1; TGFBR2; TIE1; TLK1; TLK2; TNIK; TNK1; TNK2.
Common to all, as to settings: concentration: 1 μM,replicates: in singlicate; n = 1
The next experiment relates to T1, TIE2.
T1 construct: gene TEK
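Also: KINOMEscan kinase panel screen.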

As for `CS(=O)c1ccc(-c2coc3ccc(-c4n[nH]c(=O)o4)cc23)cc1` (stereo not shown), the “%Inh” value with TESK1 was 0%; in the experiment with TGFBR1, 24%; with TGFBR2 it was 18%; with TIE1, 0%; in the experiment on TIE2, 10%; in the experiment with TLK1, 35%. Further, the “%Inh” value in the experiment with TLK2, in the experiment on TNIK, in the experiment with TNK1 and in the experiment on TNK2 was 0% in each case.

On to `C[C@@H]1CNc2c(sc3ccc4nc(-c5ccc(O)cc5)ccc4c23)C(=O)N1`, for which the “%Inh” value with TESK1 is 8%; in the experiment on TGFBR1, 1%; in the experiment with TGFBR2, 60%; in the experiment with TIE1 it was 0%; with TIE2, 25%; in the experiment with TLK1 it was 24%. For the same compound, the “%Inh” value in the experiment with TLK2 is listed as 0%; with TNIK, 42%; with TNK1, 14%; in the experiment with TNK2, 0%.

On to `Cc1nnc(-c2ccc3occ(-c4ccc(S(C)=O)cc4)c3n2)o1` (stereo not shown), for which the “%Inh” value in the experiment on TESK1 is recorded as 0%; in the experiment with TGFBR1, 0%; in the experiment with TGFBR2, 0%; with TIE1, 0%; in the experiment on TIE2, 0%; with TLK1 it was 3%. Further, the “%Inh” value in the experiment with TLK2 worked out at 0%; in the experiment on TNIK, 1%; with TNK1 it was 0%; in the experiment with TNK2 it was 0%.

As to `C[C@@H]1CNc2c(sc3ccc4nc(-c5ccncc5)ccc4c23)C(=O)N1`, the “%Inh” value in the experiment on TESK1 stood at 0%; in the experiment on TGFBR1 it was 0%; in the experiment with TGFBR2, 48%; in the experiment with TIE1 it was 0%; in the experiment with TIE2, 0%; in the experiment on TLK1, 0%. In addition, the “%Inh” value with TLK2 came to 0%; in the experiment with TNIK, 0%; in the experiment with TNK1, 22%; with TNK2 it was 0%.

Consider `O=C(Nc1cccc(Oc2ccc3nccn3n2)c1)Nc1cccc(C(F)(F)F)c1`, for which the “%Inh” value amounted to 11% in the experiment on TESK1; 4% in the experiment on TGFBR1; 0% in the experiment with TGFBR2; 75% in the experiment with TIE1; 5% with TIE2; 14% in the experiment with TLK1. Further, the “%Inh” value with TLK2 amounted to 0%; with TNIK it was 51%; with TNK1 it was 26%; in the experiment with TNK2, 0%.

Regarding `Cc1ccn2nc(-c3ccc(F)cc3)c(-c3ccncc3)c2c1.Cl` [GW457859], the “%Inh” value in the experiment with TESK1 is given as 34%; in the experiment on TGFBR1, 12%; with TGFBR2 it was 0%; with TIE1, 0%; in the experiment on TIE2, 0%; with TLK1 it was 6%. Further, the “%Inh” value in the experiment on TLK2 worked out at 0%; with TNIK it was 58%; in the experiment on TNK1 it was 0%; with TNK2, 0%.

Regarding `CN(c1ccccc1CNc1nc(Nc2ccc3c(c2)CC(=O)N3)ncc1C(F)(F)F)S(C)(=O)=O`, the “%Inh” value in the experiment on TESK1 is 0%; in the experiment with TGFBR1 it was 0%; with TGFBR2 it was 16%; with TIE1, 90.6%; in the experiment on TIE2, 49%; with TLK1 it was 0%. Moreover, the “%Inh” value was determined as 0% in the experiment on TLK2, 1% with TNIK, 83% in the experiment with TNK1 and 53% in the experiment on TNK2.

Consider `CS(=O)(=O)c1cccc(CNc2nc(Nc3ccc4c(c3)[C@@H]3C[C@@H]4CNC3=O)ncc2C(F)(F)F)c1`, for which the “%Inh” value in the experiment with TESK1 was 0%; in the experiment on TGFBR1, 0%; in the experiment on TGFBR2, 0%; in the experiment with TIE1, 83%; with TIE2 it was 68%; in the experiment with TLK1, 18%. The “%Inh” value with TLK2 was found to be 0%; with TNIK, 88%; in the experiment with TNK1, 97.2%; with TNK2, 56%.

Turning to `CCNCC(Cc1ccccc1)NC(=O)c1cc(Br)c(-c2ccnc3[nH]ccc23)s1.Cl.Cl` (stereo not shown) [GSK1383280], the “%Inh” value was 24% in the experiment with TESK1; 0% in the experiment on TGFBR1; 0% with TGFBR2; 75% in the experiment with TIE1; 0% with TIE2; 18% with TLK1. Moreover, the “%Inh” value was 16% with TLK2, 50% in the experiment with TNIK, 0% in the experiment with TNK1 and 10% with TNK2.

Turning to `Cl.Nc1n[nH]c2cc(-c3ccccn3)ccc12` [GSK2189892], the “%Inh” value stood at 22% in the experiment on TESK1; 0% with TGFBR1; 0% in the experiment on TGFBR2; 0% in the experiment on TIE1; 0% with TIE2; 0% with TLK1. In addition, the “%Inh” value in the experiment on TLK2 worked out at 0%; in the experiment with TNIK, 5%; in the experiment with TNK1, 0%; in the experiment on TNK2 it was 15%.

Turning to `O=C(Nc1ccc(Oc2ccc3nc(NC(=O)C4CC4)cn3n2)c(F)c1)c1cccn(-c2ccccc2)c1=O`, the “%Inh” value in the experiment on TESK1 is given as 17%; in the experiment with TGFBR1, 9%; in the experiment on TGFBR2, 9%; in the experiment on TIE1 it was 92.2%; with TIE2 it was 90.1%; in the experiment on TLK1, 0%. The “%Inh” value was 0% in the experiment with TLK2, 34% in the experiment with TNIK, 59% in the experiment on TNK1 and 0% in the experiment on TNK2.

Consider `C[C@@H](Oc1cc(-n2cnc3ccc(-c4ccncc4)cc32)sc1C(N)=O)c1ccccc1Cl` [GSK483724], for which the “%Inh” value in the experiment with TESK1 is 37%; with TGFBR1 it was 0%; in the experiment on TGFBR2, 0%; in the experiment with TIE1 it was 41%; in the experiment with TIE2, 0%; in the experiment with TLK1, 0%. The “%Inh” value in the experiment with TLK2 stood at 0%; in the experiment with TNIK it was 9%; in the experiment on TNK1 it was 0%; in the experiment on TNK2 it was 25%.

As to `Cc1cccc2c(-c3ccncc3)c(-c3ccc(F)cc3)nn12.Cl` [GW461487], the “%Inh” value in the experiment on TESK1 was 0%; in the experiment on TGFBR1, 8%; in the experiment on TGFBR2, 0%; in the experiment with TIE1, 0%; with TIE2, 0%; in the experiment with TLK1, 10%. The “%Inh” value in the experiment on TLK2 worked out at 2%; in the experiment with TNIK, 7%; with TNK1, 0%; with TNK2, 9%.

For `C[C@@H]1CCN(C(=O)N2CCCC2)C[C@@H]1N(C)c1ncnc2[nH]ccc12`, the “%Inh” value in the experiment on TESK1 is given as 16%; in the experiment on TGFBR1 it was 0%; in the experiment on TGFBR2 it was 0%; in the experiment with TIE1, 22%; in the experiment with TIE2 it was 10%; with TLK1, 12%. In addition, the “%Inh” value with TLK2 is recorded as 0%; in the experiment with TNIK, 14%; with TNK1, 69%; in the experiment with TNK2, 0%.

As for `CC(=O)c1c(-c2ccncc2)[nH]c(-c2ccncc2)c1C` [GW493036], the “%Inh” value with TESK1 came to 25%; in the experiment with TGFBR1, 23%; in the experiment on TGFBR2, 25%; in the experiment on TIE1 it was 0%; in the experiment on TIE2 it was 1%; with TLK1, 0%. For the same compound, the “%Inh” value in the experiment on TLK2 was 0%; in the experiment on TNIK, 0%; in the experiment on TNK1, 0%; in the experiment on TNK2 it was 19%.

Take `COc1cc2c(Nc3ccc(NC(=O)c4ccccc4)cc3)ncnc2cc1OCCCN1CCOCC1` [GSK301329]: the “%Inh” value in the experiment with TESK1 was found to be 37%; in the experiment with TGFBR1 it was 0%; in the experiment with TGFBR2 it was 0%; in the experiment on TIE1 it was 24%; in the experiment with TIE2, 0%; in the experiment with TLK1, 0%. The “%Inh” value with TLK2 came to 0%; in the experiment on TNIK, 0%; with TNK1 it was 56%; in the experiment on TNK2, 66%.
